USP2a block: qHTS Assay for Inhibitors of Ubiquitin-specific Protease USP2a Using CHOP2 as the Reporter. Ubiquitin carboxyl-terminal hydrolase 2 (Homo sapiens), O75604. USP2 core, Ub-CHOP2 coupled fluorogenic reporter, 485/531. Potency, µM (series often up to 38.3 µM), for inactives: top-dose activity change, negative = inhibition, actives largely listed as inhibitors. 330,000 tested, 0.01% active. AID 463254, 2010;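 further: plate controls were DMSO wells for no effect and full inhibition by NEM control for full effect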
Target sequence (O75604 whole entry, looked up): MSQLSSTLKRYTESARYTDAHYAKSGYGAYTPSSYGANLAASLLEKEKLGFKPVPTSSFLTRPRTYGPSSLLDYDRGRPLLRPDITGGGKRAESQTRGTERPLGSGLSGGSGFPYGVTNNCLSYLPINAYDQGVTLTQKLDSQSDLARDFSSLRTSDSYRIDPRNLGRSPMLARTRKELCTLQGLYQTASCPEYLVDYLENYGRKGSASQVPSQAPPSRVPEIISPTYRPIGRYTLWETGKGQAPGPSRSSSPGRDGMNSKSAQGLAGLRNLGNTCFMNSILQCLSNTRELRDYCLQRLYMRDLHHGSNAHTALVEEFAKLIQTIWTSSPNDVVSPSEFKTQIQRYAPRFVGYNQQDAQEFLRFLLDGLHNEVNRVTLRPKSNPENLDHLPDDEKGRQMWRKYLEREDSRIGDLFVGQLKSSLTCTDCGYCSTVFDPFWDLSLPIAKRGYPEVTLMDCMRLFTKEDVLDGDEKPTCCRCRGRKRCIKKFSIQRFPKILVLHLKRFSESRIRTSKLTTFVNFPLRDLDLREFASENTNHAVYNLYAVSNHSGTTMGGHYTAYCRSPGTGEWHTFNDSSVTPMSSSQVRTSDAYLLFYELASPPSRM
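Deubiquitinase activity read as fluorescence (485/531 nm) after Ub-CHOP2 cleavage activates the enterokinase reporter on its substrate; USP2 core 10nM, Ub-CHOP2 and substrate 25nM each, 30min compound preincubation then 60min RT; data normalized to NEM, curves fitted.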
EPAC1 antag: qHTS for Antagonist of cAMP-regulated guanine nucleotide exchange factor 3 (EPAC1): primary screen; Rap guanine nucleotide exchange factor 3 (Homo sapiens), O95398; EPAC1 GEF assay, Rap1b-BODIPY-GDP exchange fluorescence; Potency, µM (top dose mostly 115 µM), without a hit: at the highest dose activity change, negative = inhibition, usual class: inhibitors; 360,000 tested, 0.14% active;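 further: plate controls were vehicle for no effect and positive control for full effect; nearly all actives have a fitted effect of over 50% in size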
EPAC2 antag: qHTS for Antagonist of cAMP-regulated guanine nucleotide exchange factor 2 (EPAC2): primary screen. Rap guanine nucleotide exchange factor 4 (Homo sapiens), Q8WZA2. EPAC2 GEF exchange of Rap1B-BODIPY-GDP, fluorescence. Potency, µM (series often up to 114 µM), inactives show top-dose activity, negative = inhibition, usual class: inhibitors. 360,000 tested, 0.18% active. AID 720708, 2013; further: on the % scale 0 is the no-effect control and ±100 the full control effect; nearly all actives have a fitted effect of over 45% in size
USP1-UAF1 inh: Inhibitors of USP1/UAF1: Primary Screen; Ubiquitin carboxyl-terminal hydrolase 1 (Homo sapiens), O94782; recombinant USP1/UAF1, Ub-Rhodamine cleavage fluorescence; Potency, µM (top dose mostly 57.1 µM), for the others: at the top dose activity change, negative = inhibition, hits mostly inhibitors; 390,000 tested, 0.23% active; further: on the % scale 0 is the no-effect control and ±100 the full control effect; nearly all actives have a fitted effect of over 60% in size
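High-throughput fluorogenic screen: 1nM USP1/UAF1 complex, Ub-Rho substrate 150nM final, 50mM HEPES pH 7.8 with 0.5mM EDTA, 0.1 mg/ml BSA, 1mM TCEP and 0.01% Tween-20.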
EPAC1 agonist: qHTS for Agonist of cAMP-regulated guanine nucleotide exchange factor 3 (EPAC1): primary screen; Potency, µM (highest dose often 154 µM), inactives show at the top dose activation, usual class: activators; 360,000 tested, 0.073% active; EPAC1 agonist qHTS, biochemical assay; response scale: 100% = response to 6.5 mM cAMP; Rap guanine nucleotide exchange factor 3 (Homo sapiens), O95398; AID 720707, 2013; further: nearly all actives have a fitted effect of over 60% in size
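Compounds were pinned as a concentration titration into mixtures of EPAC1 (100 nM), BODIPY-GDP-loaded Rap1B (250 nM) and GDP (50 uM). After 5 min at room temperature, fluorescence was followed for 30 min; activity was scaled to 6.5 mM cAMP.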
EPAC2 agonist: qHTS for Agonist of cAMP-regulated guanine nucleotide exchange factor 4 (EPAC2): primary screen; Rap guanine nucleotide exchange factor 4 (Homo sapiens), Q8WZA2; EPAC2 activation, biochemical qHTS; response scale: 100% = 6.5 mM cAMP response; AID 720711, 2013; 360,000 tested, 0.079% active; Potency, µM (titrated, usually from 154 µM), for inactives: at the highest dose activation, usual class: activators; further: nearly all actives have a fitted effect of over 50% in size
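Setup: EPAC2 100 nM, labeled Rap1B complex 250 nM, free GDP 50 uM. Compound titrations pinned in, brief spin, 5 min room temperature incubation. Kinetic fluorescence read over 30 min, normalized to 6.5 mM cAMP.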
* marks the source's active call; other numbers are inactive results; i = inactive; ? = inconclusive; nt = no result shown; [ ] = dose if it differs, or a comment. This is a sample that favours compounds with a hit; in the whole collection about 0.44% have one here. The call rests on the fitted dose curve; in most records, active means well fitted curve in the direction sought with a large enough effect; inconclusive means small, poorly fitted or top-dose-only effect, or another doubt; inactive means no such curve, though single readings can be large; an effect the other way counts as inactive or inconclusive. Potency means the concentration at half of the fitted maximal effect.

SMILES | USP2a block | EPAC1 antag | EPAC2 antag | USP1-UAF1 inh | EPAC1 agonist | EPAC2 agonist
COc1ccc(/C=C2\SC(=S)NC2=O)cc1OS(=O)(=O)c1ccc(NC(C)=O)cc1 | 1.0% | ? | 50.1µM* | -18.9% | -6.7% | -5.5%
Oc1c(Cl)cc(Cl)cc1Sc1cc(Cl)cc(Cl)c1O | 2.3% | nt | nt | nt | nt | nt
CC(C)CC1C(=O)N(Cc2cn(CCC3OCCCO3)nn2)CCS(=O)(=O)N1Cc1ccc(-c2ccc(F)cc2)cc1 (stereo not given) | nt | -6.9% | 22.4µM* | -4.6% | 0.7% | 0.4%
C=CCN(CC=C)Cc1cc(=O)oc2cc(OC)c(Cl)cc12 | nt | -20.2% | 31.6µM* | nt | -4.2% | 13.7%
CCCSc1nc(C)cc(C)c1S(=O)(=O)c1ccccc1C | 0.9% | ? | 10µM* | -4.8% | -4.2% | -0.1%
CCC(=C(c1ccc(OC)cc1)c1ccc(OC)cc1)c1cn(CC(O)CN(CCO)CCO)c2ccccc12 (stereo not given) | -14.8% | -5.9% | 14.1µM* | -21.0% | 2.2% | 3.0%
Cc1ccc(NC2C(=O)NC(=O)NC2=O)cc1 | nt | 79.4µM* | ? | ? | -7.4% | 13.8%
Cc1cc(SCC(=O)c2ccc(O)c(O)c2)nc2ccccc12 | -1.3% | 28.2µM* | -29.6% | -10.2% | 12.5% | 19.2%
O=C(CN1C(=O)c2ccccc2C1=O)Nc1cccc2cccnc12 | -1.5% | -3.3% | -2.1% | -11.5% | -7.8% | 7.1%
CC(=O)[C@@]1(O)Cc2c(O)c3c(c(O)c2[C@H](O[C@H]2C[C@H](N)[C@H](O)[C@H](C)O2)C1)C(=O)c1ccccc1C3=O | nt | 142.9% | 178.5% | nt | 28.2µM* | ?
O=C1c2ccccc2S(=O)(=O)c2cc(N3CCN(C(=O)c4ccccc4)CC3)ccc21 | nt | 1.1% | 51.3% | -16.0% | -2.2% | -10.1%
COc1ccccc1/C=C/C=C1\Oc2c(ccc(O)c2CN(C)C)C1=O | ? | 33.6% | 74.8% | 25.1µM* | ? | ?
CC1CC1c1ccc(/C=C(\C#N)C(=O)Nc2cc(Cl)ccc2Cl)o1 (stereo not given) | 3.3% | 76.8% | 21.1% | ? | 89.1µM* | 3.3%
CC(NC(=O)CCCN1C(=O)CCn2nc(-c3cn(C)c4ccccc34)cc21)c1ccccc1 (stereo not given) | nt | nt | nt | -17.9% | nt | nt
Oc1ccc(Cl)cc1CNc1cccc2cccnc12 | -2.5% | -16.0% | 56.2µM* | -27.3% | -15.6% | 10.2%
Cc1cc(C)c(S(=O)(=O)c2ccccc2C)c(SCC(C)C)n1 | -9.4% | -19.3% | ? | -26.1% | 0.8% | -12.2%
COC(=O)c1ccccc1NC1=C/C(=N\S(=O)(=O)c2ccc(C(=O)O)cc2)c2ccccc2C1=O | -7.2% | 39.8µM* | ? | 12.6µM* | 5.7% | 12.7%
CCOc1ccc(/C=C2\SC(=S)NC2=O)cc1OC | 0.5% | ? | 12.6µM* | -24.4% | 4.7% | 3.4%
O=C(CSc1n[nH]c(-c2ccccc2)n1)c1ccc(O)c(O)c1 | 1.2% | 35.5µM* | 0.8% | -3.5% | -1.5% | 10.1%
Cc1c(N=C2C=CC(=O)c3ccccc32)c(=O)n(-c2ccccc2)n1C | 0.8% | ? | -13.8% | 31.6µM* | 15.5% | 25.0%
N#Cc1c(NC(=O)c2ccccc2Cl)n(Cc2ccccc2)c2nc3ccccc3nc12 | -0.6% | 35.5µM* | 44.7µM* | 25.1µM* | -6.8% | -15.3%
Cn1cc(C(=O)C(=O)N2CCCCC2)c2ccccc21 | nt | 30.8% | i | -5.4% | 39.8µM* | ?
Cc1ccc(S(=O)(=O)Nc2ccccc2C(=O)Nc2nc(-c3ccc(F)cc3)cs2)cc1 | ? | 79.4µM* | -23.5% | -11.6% | 8.9% | -2.1%
COc1cccc2c1C(=O)c1c(O)c3c(c(O)c1C2=O)C[C@@](O)(C(=O)CO)C[C@@H]3O[C@H]1C[C@H](N)[C@H](O)[C@H](C)O1 | ? | 5.6% | 75.8% | 31.6µM* | ? | 5.5%
COc1ccc(NC(=O)CN(C)C(=O)CNC(=O)c2ccc3ccccc3c2)cc1 | 1.1% | 12.5% | 2.2% | -24.5% | 1.9% | -12.7%
SMILES | USP2a block | EPAC1 antag | EPAC2 antag | USP1-UAF1 inh | EPAC1 agonist | EPAC2 agonist
COc1ccc2c(c1)CC/C(=C\C=C\c1ccccc1OC)C2=O | -0.8% | 3.6% | 9.5% | ? | -3.5% | -3.0%
Cc1ccc(-c2nnn(CC(=O)N(CC(=O)NCCC(C)C)c3ccc(F)cc3)n2)cc1 | nt | nt | nt | -23.9% | nt | nt
COc1cc(/C=C2/C(=N)N3C(=NC2=O)SN=C3S(C)(=O)=O)ccc1OS(=O)(=O)c1ccc(C)cc1 | -0.9% | 50.1µM* | ? | -21.8% | -3.9% | 1.1%
COc1cc(/C=C2/SC(=S)NC2=O)ccc1OS(=O)(=O)c1ccc(C)cc1 | -1.9% | 44.7µM* | 39.8µM* | ? | 9.7% | 4.3%
Cc1cccc(-n2c(SCC(=O)c3ccccc3)nnc2-c2ccc(Br)cc2)c1 | nt | nt | nt | -8.5% | nt | nt
COc1ccc(NC(=O)N(C)C[C@H]2Oc3ccc(NC(=O)CCN4CCOCC4)cc3C(=O)N([C@@H](C)CO)C[C@H]2C)cc1 | 1.3% | -7.9% | -1.7% | 5.01µM* | 1.9% | 3.3%
COc1ccc(OC)c(CCNC(=O)C(C)n2c(C)c3cnn(-c4ccccc4)c(=O)c3c2C)c1 (stereo not given) | nt | nt | nt | -12.0% | nt | nt
COc1cccc2c1C(=O)c1c(O)c3c(c(O)c1C2=O)C[C@@](O)(C(=O)CO)C[C@@H]3OC1CC(N)C(O)C(C)O1 (stereo not given in full) | nt | 17.3% | -5.3% | ? | ? | -5.9%
Cc1cccc(S(=O)(=O)NC(=O)C2(C)CCN2C(=O)Cc2cc(F)ccc2F)c1 (stereo not given) | nt | 100µM* | -11.2% | nt | -10.8% | 8.5%
N#C/C(=C/c1ccc(N2CCOCC2)o1)C(=O)Nc1ccccc1 | ? | 8.0% | 65.0% | 25.1µM* | 100µM* | 100µM*
O=C(NCCc1ccccc1)c1ccc2c(c1)N(Cc1ccc(Cl)cc1)C(=O)CS2 | nt | nt | nt | -14.2% | nt | nt
COc1ccc(/C=C2\SC(c3ccc(C)cc3)=NC2=O)cc1OC | 0.8% | 14.9% | 6.9% | 15.8µM* | 4.2% | -19.7%
Cc1ccc(Cl)cc1N1CCN(C(=O)c2c(C)oc3ncnc(N4CCOCC4)c23)CC1 | nt | nt | nt | 11.5% | nt | nt
CN(C)c1ccc(C(=O)/C=C/c2ccc(Br)cc2)cc1 | 0.2% | 15.7% | 3.7%[57.1 µM] | -22.9% | 4.1% | 100µM*
O=c1oc(Nc2ccccc2Cl)nc2ccccc12 | 6.1% | -5.2% | 8.2% | -20.8% | -5.4% | -0.1%

Bioassay records from PubChem.
